Assay outcomes deposited in PubChem BioAssay by several laboratories.
NadD block – blocks S. aureus nicotinate mononucleotide adenylyltransferase; purified NadD enzyme, colorimetric absorbance read-out; inhibition, % at 20 µM; hit rate 0.78% among 360,000; AID 602399; in the data active = inhibition above about 26%
HGIII-sPLA2 inh – Inhibits HGIII-sPLA2 liposome hydrolysis, primary screen; Q9NZ20; QFRET BODIPY PC-A2 liposome hydrolysis, fluorescence; inhibition, % at 12.2 µM; hit rate 0.56% among 370,000;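 active = inhibition above mean plus 3 SD of compounds lying within the high and low control bounds, cut at about 19% in these data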
ARNT TACC3 PPI – disruptors of human ARNT/TACC3 interaction | Q9Y6A5 | AlphaScreen His-ARNT PAS-B/GST-TACC3 binding, luminescence; TACC3 fragment carries E629A point mutation | inhibition, % at 9.99 µM | hit rate 0.66% among 390,000 | AID 623870;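 active = mean inhibition of replicates at least 50% and at least half of replicates each reaching 50%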
DAGLB inh – blocks human DAGLB lipase activity | Q8NCG7 | HEK293T DAGLB membrane lysate, EnzChek fluorogenic substrate | inhibition, % at 5.17 µM | hit rate 0.059% among 340,000; in the data active = inhibition above about 34%
Neddyl block – inhibitors of human cullin neddylation | hit rate 0.58% among 360,000 | P61081+Q13564 | inhibition, % at 25 µM | TR-FRET cullin neddylation, biochemical | AID 651699; in the data active = inhibition above about 36%
A number is an active result; . = inactive; / = no result given. Rows were chosen to be rich in hits. Some 2% of all compounds tested hit in one or more screens of this group.

SMILES	NadD block	HGIII-sPLA2 inh	ARNT TACC3 PPI	DAGLB inh	Neddyl block
O=C(CN1N=C(C(F)(F)F)CC1(O)c1ccc([N+](=O)[O-])cc1)c1ccccc1 (configuration not stated)	.	.	.	.	.
COc1ccc(C)cc1N(C(=O)c1snc(C(N)=O)c1N)C(C(=O)NC1CCCC1)c1ccc(F)cc1 (configuration not stated)	.	.	.	.	43
COc1ccc2nc3ccccc3[n+]([O-])c2c1	.	.	.	.	47
Cc1ccccc1S(=O)(=O)N[C@H]1CC[C@H](CCn2cc(Cc3ccccc3)nn2)O[C@H]1CO	/	/	.	/	/
NC(=S)N=Nc1c(O)[nH]c2ccccc12	.	.	.	.	.
COc1ccc(-n2c(-c3ccc(Cl)cc3)c[n+]3c2CCc2ccccc2-3)cc1	.	.	.	.	.
CCCNC(=O)N(C)C[C@H]1Oc2ncc(-c3ccccc3)cc2C(=O)N([C@H](C)CO)C[C@@H]1C	/	/	.	/	/
COc1cccc(-c2cccc(-c3nc(C(=O)Nc4ccc(-c5ccccc5)cc4)cc4c3[C@H](CCO)N(S(=O)C(C)(C)C)C4)c2)c1 (some centres not stated)	35	/	/	/	.
COCc1cc(C)nc2sc(C(=O)Nc3ccccc3C)c(N)c12	.	.	.	.	43
CCOc1ccc(NC(=S)N(Cc2ccc(N(C)C)cc2)Cc2ccco2)cc1	.	/	17	.	.
N#Cc1ccc(-c2ccc([C@H]3[C@H](CO)N4CCCCN(S(=O)(=O)c5ccccc5)C[C@@H]34)cc2)cc1	/	/	.	/	/
CC=Cc1ccc2n(c1=O)C[C@@H]1[C@@H](CO)[C@H](C(=O)NC3CCCC3)N(Cc3ccncc3)[C@H]21 (mixture of isomers)	/	/	.	/	/
CO[C@@H]1CN(C)C(=O)c2cc(NC(=O)c3ccc4c(c3)OCO4)ccc2OC[C@H](C)NC[C@H]1C	/	/	.	/	/
Cc1ccccc1-c1nn[nH]n1	.	.	.	.	.
COc1ccc(/C=N/NC(=S)Nc2c(C)n(C)n(-c3ccccc3)c2=O)cc1OC	.	.	.	.	.
CC(=O)Nc1ccc(S(=O)(=O)Nc2nc3ccccc3nc2Nc2ccc3ccccc3c2)cc1	.	.	.	.	/
Cc1ccc(NC(=O)CN2C(=O)S/C(=C/c3ccc(-c4cc(C(=O)O)ccc4C)o3)C2=O)cc1C	50	.	.	.	.
COc1cccc(/C=N/N2C(=O)CSC2=S)c1O	.	.	67	.	.
COc1cccc(-c2cccc(-c3nc(C(=O)O)cc4c3[C@@H](CCO)N(S(=O)C(C)(C)C)C4)c2)c1 (some centres not stated)	/	/	43	/	/
COCC#Cc1ccc2c(c1)O[C@H](CN(C)S(C)(=O)=O)[C@@H](C)CN([C@@H](C)CO)S2(=O)=O	/	/	.	/	/
Cc1cc(C)n2nc(/C(C#N)=C/c3ccccn3)c(C#N)c2n1	.	.	.	.	40
C[C@H](CO)N1C[C@H](C)[C@@H](CN(C)C)Oc2ccc(NC(=O)Nc3ccc(C(F)(F)F)cc3)cc2CC1=O	/	/	.	/	/
O=S(=O)(Nc1nc2ccccc2nc1Nc1ccc2c(c1)OCCO2)c1cccs1	.	.	.	.	42
COCc1cc(C)nc2sc(C(=O)OC)c(N)c12	.	.	.	.	43
COc1cc([N+](=O)[O-])cc(/C=N\NC(=O)C2COc3ccccc3O2)c1O (configuration not stated)	.	.	72	.	.
SMILES	NadD block	HGIII-sPLA2 inh	ARNT TACC3 PPI	DAGLB inh	Neddyl block
O=[N+]([O-])c1ccc(O)c(/C=N/NC2=NS(=O)(=O)c3ccccc32)c1	.	.	71	.	.
CCCCC(=O)Nc1ccc(C)c(S(=O)(=O)N2CCCCCC2)c1	.	.	.	.	.
COc1cccc(N=Nc2c(N)[nH]n3c(=O)cc(-c4ccccc4)nc23)c1	42	.	.	.	.
O=C(CCCn1cnc([N+](=O)[O-])n1)Nc1cc(Cl)ccc1O	.	.	.	.	.
C(=N\Nc1nc2ccccc2[nH]1)/C1CCCCC1	.	.	46	.	.
CC(C)S(=O)(=O)C1=NSC2=NC(=O)/C(=C\c3ccc(-c4cccc(C(=O)O)c4)o3)C(=N)N21	.	.	.	.	.
CCCCN(CC)C(=O)c1cc2c(=O)n3cccc(C)c3nc2s1	.	.	.	.	62
O=C(NCCc1ccccc1)c1ccc2nc(-c3ccco3)c(-c3ccco3)nc2c1	40	/	.	.	.
CCCCCCN1C=C/C(=C\C=C(C#N)C#N)c2ccccc21	.	.	.	.	.
COc1cc(Cc2ccc(N)c(OC)c2)ccc1N	.	.	.	.	.
COc1ccc(C(=O)NCCNc2nc3c(C)cccc3cc2C#N)cc1OC	.	.	.	.	39
Cc1sc(NC(=O)c2ccco2)c(C(c2ccccc2)N2CCC(C)CC2)c1C (configuration not stated)	.	.	.	.	45
Oc1cccc(NC(=S)N=Nc2c(O)[nH]c3ccccc23)c1	.	.	54	.	.
Cc1c(C)c2c(OCC(=O)N3CCC[C@H]3C(=O)O)cc3c(c2oc1=O)CCC(C)(C)O3	.	.	128	.	.
Cc1ccc2nc(SCC(=O)c3cc(C)n(C)c3C)[nH]c2c1	.	.	.	.	.
COc1ccc(NC(=O)N[C@H]2CC[C@H](CCn3cc(C4(O)CCCC4)nn3)O[C@H]2CO)cc1	/	/	.	/	/
CN(C)C(=O)[C@@]1(Cc2ccccc2N=[N+]=[N-])N=C(c2ccc(OCCCO)cc2)O[C@H]1c1ccccc1N=[N+]=[N-]	/	/	.	/	/
COCC(=O)N(C)C[C@@H]1Oc2cc(-c3ccc(C#N)cc3)ccc2S(=O)(=O)N([C@@H](C)CO)C[C@H]1C	/	/	.	/	/
COc1ccccc1CNC(=O)C[C@@H]1C[C@@H]2c3cc(NC(=O)Cc4ccncc4)ccc3O[C@@H]2[C@H](CO)O1	/	/	41	/	/
Nn1c(SCC(=O)Nc2ccc3c(c2)OCCO3)nnc1-c1ccccn1	.	.	70	.	.
CCOc1ccccc1N(C(=O)c1snc(C(N)=O)c1N)C(C(=O)NCc1ccccc1)c1ccc(O)cc1 (configuration not stated)	.	.	.	.	42
COc1ccc(C(=O)c2ccccc2)c2c(O)ccc(C(=O)c3ccccc3)c12	31	.	.	.	.
O=S(=O)(Nc1nc(-c2ccco2)c(-c2ccco2)s1)c1ccc(F)cc1F	.	.	/	.	.
CC(C(=O)NCC1CCCO1)N(C(=O)c1snc(C(N)=O)c1N)c1cccc(F)c1 (configuration not stated)	.	.	.	.	52
COc1ccc(NC(=O)N[C@@H]2CC[C@@H](CCn3cc(-c4ccccn4)nn3)O[C@@H]2CO)cc1	/	/	48	/	/
C#CCOCCOCCOCCNc1nc(N2CCN(C(=O)CCCCCCCCCCNC(=O)Cn3cc(C[C@@H](C)O)nn3)CC2)nc(N2CCN(C(=O)CCCCCCCCCCNC(=O)[C@H](CCCCN)n3cc(CCCC(=O)O)nn3)CC2)n1	.	.	.	.	.
O=C(N[C@@H]1CC[C@@H](CCNC(=O)C2CC2)O[C@H]1CO)c1ccncc1	/	/	.	/	/
